According to PubChem BioAssay (EPA / NIEHS):
Inconclusive results are not listed. The source made the active and inactive calls. The calls were made as follows, unless noted: active = hit-call score of the fitted dose curve at least 0.9, where 1 is the maximum; inactive = score below 0.9.

Columns and labels:
[1] = ATG_NFI_CIS: Attagene CIS-FACTORIAL HepG2 Assay for human Nuclear Factor I (NFI) (AID 2282989); settings: HepG2 cis-regulatory reporter, NFI response element transcription; actives raise or lower the signal
How it was run: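 Read-out: reporter mRNA via RT-PCR plus capillary electrophoresis with fluorescence detection. Transiently transfected HepG2 (endogenous TF activity on cis promoters), 24 h compound exposure; gain or loss of signal fitted against DMSO.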

[2] = target: Myc proto-oncogene protein (Homo sapiens) (UniProt P01106); test: ATG_Myc_CIS: Attagene CIS-FACTORIAL HepG2 Assay for human Myelocytomatosis (Myc) Proto-Oncogene Transcription Factor (AID 2282990); settings: HepG2, Attagene cis-reporter transcription factor activity; actives raise or lower the signal
Sequence of Myc proto-oncogene protein (Homo sapiens) (P01106 whole entry, looked up): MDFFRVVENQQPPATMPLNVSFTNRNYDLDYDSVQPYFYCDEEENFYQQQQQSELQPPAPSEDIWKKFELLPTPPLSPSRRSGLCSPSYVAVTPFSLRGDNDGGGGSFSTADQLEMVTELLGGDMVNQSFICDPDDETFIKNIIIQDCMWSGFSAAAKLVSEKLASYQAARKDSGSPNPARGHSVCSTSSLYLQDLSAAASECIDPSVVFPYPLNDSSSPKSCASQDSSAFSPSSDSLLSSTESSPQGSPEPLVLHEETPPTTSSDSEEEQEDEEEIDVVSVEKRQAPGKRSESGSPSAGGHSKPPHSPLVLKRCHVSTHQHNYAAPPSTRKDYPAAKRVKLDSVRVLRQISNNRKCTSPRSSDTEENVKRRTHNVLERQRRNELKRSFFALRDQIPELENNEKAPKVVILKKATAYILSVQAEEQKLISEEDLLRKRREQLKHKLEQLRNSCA
How it was run: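 DMSO-normalised, bidirectionally fitted reporter mRNA signal. HepG2 cells transfected with cis reporter constructs, treated 24 h; transcripts detected by RT-PCR, 6-FAM primer extension and CE.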

[3] = ATG_NRF2_ARE_CIS: Attagene CIS-FACTORIAL HepG2 Assay for human Nuclear Factor Erythroid 2 Related Factor 2 (NFR2) response to Antioxidant Response Elements (ARE) (AID 2282992); settings: HepG2 Attagene ARE/NRF2 reporter, transcription factor activity; actives raise or lower the signal
How it was run: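 Endogenous transcription factor activity in human liver HepG2 cells is tracked via a cis-element-driven reporter within a multiplexed set. mRNA induction is read by RT-PCR and capillary electrophoresis after 24 h, with DMSO as baseline.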

[4] = ATG_Oct_MLP_CIS: Attagene CIS-FACTORIAL HepG2 Assay for human Octamer-Binding Transcription Factor (Oct) (AID 2282993); settings: HepG2 Attagene cis-factorial Oct reporter, mRNA; actives raise or lower the signal
How it was run: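 Read-out: reporter mRNA via RT-PCR plus capillary electrophoresis of 6-FAM-labelled fragments. Transiently transfected HepG2, 24 h exposure, endogenous TF activity on cis elements. Gain or loss of signal fitted relative to DMSO.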

[5] = target: Cellular tumor antigen p53 (Homo sapiens) (UniProt P04637); test: ATG_p53_CIS: Attagene CIS-FACTORIAL HepG2 Assay for human p53 Transcription Factor (AID 2282994); settings: HepG2 p53 cis-element reporter, Attagene mRNA; actives raise or lower the signal
Sequence of Cellular tumor antigen p53 (Homo sapiens) (P04637 whole entry, looked up, the tested form may be a part): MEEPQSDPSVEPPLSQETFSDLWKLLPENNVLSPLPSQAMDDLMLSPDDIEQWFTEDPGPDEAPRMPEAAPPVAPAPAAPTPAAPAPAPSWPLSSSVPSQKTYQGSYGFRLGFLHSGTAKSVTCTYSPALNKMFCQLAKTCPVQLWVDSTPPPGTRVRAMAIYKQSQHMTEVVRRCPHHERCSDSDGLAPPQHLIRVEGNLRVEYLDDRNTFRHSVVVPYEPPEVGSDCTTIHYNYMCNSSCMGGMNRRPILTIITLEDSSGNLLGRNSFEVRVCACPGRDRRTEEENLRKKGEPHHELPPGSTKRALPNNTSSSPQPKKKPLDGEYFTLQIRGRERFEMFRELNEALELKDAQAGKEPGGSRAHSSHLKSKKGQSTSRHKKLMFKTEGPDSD
How it was run: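 Steps: transfect HepG2 with multiplexed cis reporter constructs; dose chemicals 24 h; extract RNA, reverse-transcribe, PCR-amplify reporter sequences; FAM-label, HpaI-digest, resolve fragments by CE. Activity fitted both directions relative to DMSO.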

[6] = target: Nuclear receptor subfamily 1 group I member 2 (Homo sapiens) (UniProt O75469); test: ATG_PXR_TRANS: Attagene TRANS-FACTORIAL HepG2 Assay for human Pregnane X Receptor (PXR) (AID 2283008; active = hit-call score of the fitted dose curve at least 0.9, where 1 is the maximum)
Sequence of Nuclear receptor subfamily 1 group I member 2 (Homo sapiens) (O75469 whole entry, looked up, the tested form may be a part): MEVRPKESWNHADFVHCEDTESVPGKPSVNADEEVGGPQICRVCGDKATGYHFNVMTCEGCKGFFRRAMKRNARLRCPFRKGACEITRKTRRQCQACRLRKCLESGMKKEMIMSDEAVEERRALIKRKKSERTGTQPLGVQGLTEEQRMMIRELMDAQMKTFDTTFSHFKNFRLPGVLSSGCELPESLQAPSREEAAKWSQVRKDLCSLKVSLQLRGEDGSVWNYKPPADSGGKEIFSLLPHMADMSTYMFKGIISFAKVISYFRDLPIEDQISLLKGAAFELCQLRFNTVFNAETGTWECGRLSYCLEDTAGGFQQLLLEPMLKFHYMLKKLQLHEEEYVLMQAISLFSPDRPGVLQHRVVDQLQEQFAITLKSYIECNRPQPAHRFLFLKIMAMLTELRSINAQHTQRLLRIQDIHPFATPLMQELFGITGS
How it was run: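 HepG2 transfected (FuGene 6) with GAL4-UAS reporter units + PXR-Gal4 chimera; dosed 24 h. Total RNA → oligo(dT) RT → PCR → 6-FAM primer extension → HpaI cut → CE. Gain-of-signal vs DMSO.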

[7] = target: human Peroxisome Proliferator-activated Receptor alpha (PPARa), PPARA (gene 5465) (UniProt Q07869); test: ATG_PPARa_TRANS: Attagene TRANS-FACTORIAL HepG2 Assay for human Peroxisome Proliferator-activated Receptor alpha (PPARa) (AID 2283001; active = hit-call score of the fitted dose curve at least 0.9, where 1 is the maximum)
Sequence of human Peroxisome Proliferator-activated Receptor alpha (PPARa), PPARA (gene 5465) (Q07869 whole entry, looked up, the tested form may be a part): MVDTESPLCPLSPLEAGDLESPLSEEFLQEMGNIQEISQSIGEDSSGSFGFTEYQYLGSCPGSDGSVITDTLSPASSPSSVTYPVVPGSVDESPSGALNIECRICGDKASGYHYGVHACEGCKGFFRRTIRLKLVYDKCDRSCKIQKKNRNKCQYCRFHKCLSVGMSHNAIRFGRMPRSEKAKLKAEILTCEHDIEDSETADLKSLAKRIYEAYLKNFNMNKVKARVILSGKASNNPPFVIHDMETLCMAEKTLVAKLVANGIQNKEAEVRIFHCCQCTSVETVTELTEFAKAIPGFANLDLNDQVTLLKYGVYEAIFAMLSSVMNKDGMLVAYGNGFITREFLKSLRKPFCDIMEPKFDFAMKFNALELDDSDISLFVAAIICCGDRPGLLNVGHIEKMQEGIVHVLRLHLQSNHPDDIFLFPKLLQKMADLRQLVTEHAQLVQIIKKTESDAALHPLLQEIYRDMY
How it was run: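 Exposure: 24 h, transiently transfected HepG2 cells. Endpoint: GAL4-UAS reporter mRNA, RT-PCR with capillary electrophoresis fluorescence. Baseline: DMSO; increases fitted.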

[8] = target: human Peroxisome Proliferator-activated Receptor delta (PPARd), PPARD (gene 5467) (UniProt Q03181); test: ATG_PPARd_TRANS: Attagene TRANS-FACTORIAL HepG2 Assay for human Peroxisome Proliferator-activated Receptor delta (PPARd) (AID 2283002; active = hit-call score of the fitted dose curve at least 0.9, where 1 is the maximum)
Sequence of human Peroxisome Proliferator-activated Receptor delta (PPARd), PPARD (gene 5467) (Q03181 whole entry, looked up, the tested form may be a part): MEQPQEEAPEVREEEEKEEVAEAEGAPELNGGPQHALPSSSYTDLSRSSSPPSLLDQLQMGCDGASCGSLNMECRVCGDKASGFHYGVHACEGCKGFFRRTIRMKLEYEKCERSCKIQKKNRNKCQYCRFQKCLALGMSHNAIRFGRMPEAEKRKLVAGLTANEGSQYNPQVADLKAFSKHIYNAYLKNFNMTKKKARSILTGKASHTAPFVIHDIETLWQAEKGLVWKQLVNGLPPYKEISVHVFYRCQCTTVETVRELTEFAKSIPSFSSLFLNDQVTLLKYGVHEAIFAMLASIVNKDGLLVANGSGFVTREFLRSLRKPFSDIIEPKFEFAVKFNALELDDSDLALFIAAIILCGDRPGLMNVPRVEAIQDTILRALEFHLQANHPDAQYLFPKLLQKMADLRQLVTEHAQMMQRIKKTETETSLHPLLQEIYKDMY
How it was run: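 Measured quantity: GAL4-UAS reporter transcript induction in HepG2 after 24 h chemical dosing, with NR-Gal4 chimeras supplied by transient transfection. Detection by RT-PCR and capillary electrophoresis; upward fit against DMSO.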

[9] = target: human RAR-related Orphan Receptor beta (RORb), RORB (gene 6096) (UniProt Q92753); test: ATG_RORb_TRANS: Attagene TRANS-FACTORIAL HepG2 Assay for human RAR-related Orphan Receptor beta (RORb) (AID 2283010; active = hit-call score of the fitted dose curve at least 0.9, where 1 is the maximum)
Sequence of human RAR-related Orphan Receptor beta (RORb), RORB (gene 6096) (Q92753 whole entry, looked up, the tested form may be a part): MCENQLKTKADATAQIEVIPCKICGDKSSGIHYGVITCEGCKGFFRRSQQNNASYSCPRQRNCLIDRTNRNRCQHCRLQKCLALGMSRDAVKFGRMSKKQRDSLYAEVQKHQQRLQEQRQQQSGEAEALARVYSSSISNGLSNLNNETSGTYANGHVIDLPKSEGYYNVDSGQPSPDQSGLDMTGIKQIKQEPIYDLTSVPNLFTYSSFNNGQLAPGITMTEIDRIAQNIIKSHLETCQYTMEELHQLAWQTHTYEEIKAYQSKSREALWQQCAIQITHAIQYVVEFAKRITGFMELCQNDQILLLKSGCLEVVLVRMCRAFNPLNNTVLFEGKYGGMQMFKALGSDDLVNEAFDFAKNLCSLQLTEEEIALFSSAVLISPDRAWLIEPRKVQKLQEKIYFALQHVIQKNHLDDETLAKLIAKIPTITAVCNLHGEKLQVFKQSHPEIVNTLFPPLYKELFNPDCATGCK
How it was run: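 HepG2, transient MRTU transfection (GAL4-UAS reporters, exogenous NR-Gal4 chimeras); 24 h compound exposure; total RNA → RT-PCR → 6-FAM primer extension → HpaI digest → CE fluorescence. Positive direction vs DMSO baseline.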

[10] = BSK_3C_TissueFactor: BioMAP Diversity Plus: 3C Assay for Tissue Factor Biomarker Activity (AID 2282997); settings: BioMAP 3C HUVEC, tissue factor biomarker readout; actives raise or lower the signal
How it was run: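 HUVEC, 3C system, 24 h post-dose; Tissue Factor by ELISA; bidirectional fit vs DMSO baseline.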

[11] = BSK_3C_uPAR: BioMAP Diversity Plus: 3C Assay for Urokinase-type plasminogen activator receptor (uPAR) Biomarker Activity (AID 2282998); settings: BioMAP 3C HUVEC, uPAR biomarker ELISA; actives raise or lower the signal
How it was run: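 HUVEC primary cells; 24 h post-dose; uPAR by ELISA; gain or loss of signal fitted bidirectionally vs DMSO baseline.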

[12] = BSK_3C_VCAM1: BioMAP Diversity Plus: 3C Assay for Vascular cell adhesion molecule 1 (VCAM1) Biomarker Activity (AID 2282999); settings: BioMAP 3C HUVEC, VCAM1 ELISA, cytokine-stimulated; actives raise or lower the signal
How it was run: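 Vascular primary endothelium (human umbilical vein) was exposed to chemicals and assayed 24 h later. VCAM-1 levels came from ELISA, with DMSO serving as baseline for bidirectional fitting.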

[13] = BSK_4H_Eotaxin3: BioMAP Diversity Plus: 4H Assay for Eotaxin 3 Biomarker Activity (AID 2283000); settings: primary human endothelial cells (HUVEC); actives raise or lower the signal;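 also: CCL26 protein level quantified by ELISA in parallel with SRB cytotoxicity check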
How it was run: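 Readout is Eotaxin-3 (CCL26) level by ELISA in primary human umbilical vein endothelial cells harvested 24 h after chemical exposure; activity fitted in both directions against DMSO control.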

[14] = read-out: Intercellular Adhesion Molecule 1 (ICAM1), ICAM1 (gene 3383); test: BSK_3C_ICAM1: BioMAP Diversity Plus: 3C Assay for Intercellular Adhesion Molecule 1 (ICAM1) Biomarker Activity (AID 2283003); settings: primary human endothelial cells (HUVEC); actives raise or lower the signal
How it was run: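 ELISA read-out of ICAM-1; HUVEC (primary human), 3C system, 24 h post-dosing; bidirectional fit vs DMSO baseline.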

[15] = BSK_3C_Proliferation: Cell Proliferation Assessment in the BioMAP Diversity Plus: 3C Assay (AID 2283006); settings: primary human endothelial cells (HUVEC)
How it was run: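 HUVEC, sub-confluent; 48 h chemical exposure; 10% TCA fix, 0.1% SRB stain, A560 total protein. Gain or loss of signal fitted both directions vs DMSO control.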

[16] = target: Peroxisome proliferator-activated receptor gamma (Homo sapiens) (UniProt P37231); test: ATG_PPARg_TRANS: Attagene TRANS-FACTORIAL HepG2 Assay for human Peroxisome Proliferator-activated Receptor-gamma (PPARg) (AID 2283007; active = hit-call score of the fitted dose curve at least 0.9, where 1 is the maximum)
Sequence of Peroxisome proliferator-activated receptor gamma (Homo sapiens) (P37231 whole entry, looked up): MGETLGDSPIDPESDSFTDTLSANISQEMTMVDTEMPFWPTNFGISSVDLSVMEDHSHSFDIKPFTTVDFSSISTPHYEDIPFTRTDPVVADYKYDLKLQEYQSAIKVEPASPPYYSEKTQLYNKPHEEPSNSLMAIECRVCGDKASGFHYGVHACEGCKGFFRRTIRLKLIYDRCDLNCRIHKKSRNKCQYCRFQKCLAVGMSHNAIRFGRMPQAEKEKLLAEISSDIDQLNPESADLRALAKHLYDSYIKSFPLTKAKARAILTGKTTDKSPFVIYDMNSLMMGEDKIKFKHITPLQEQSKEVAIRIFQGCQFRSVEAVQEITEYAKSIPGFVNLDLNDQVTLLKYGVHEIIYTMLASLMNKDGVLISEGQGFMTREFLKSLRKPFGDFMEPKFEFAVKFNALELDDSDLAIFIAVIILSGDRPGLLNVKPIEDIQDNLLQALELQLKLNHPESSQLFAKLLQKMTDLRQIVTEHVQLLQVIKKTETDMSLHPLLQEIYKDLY
How it was run: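 Multiplexed reporter transcription units in HepG2, 24 h dosing, reporter transcripts quantified by fluorescent RT-PCR and capillary electrophoresis. Increase over DMSO scored.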

[17] = ATG_NF_kB_CIS: Attagene CIS-FACTORIAL HepG2 Assay for human Nuclear Factor Kappa B (NF-kB) (AID 2282991); settings: HepG2 Attagene cis-factorial NF-kB reporter mRNA; actives raise or lower the signal
How it was run: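 HepG2, transient multi-reporter transfection, cis promoter elements (endogenous TFs). 24 h exposure. Total RNA → RT → PCR → 6-FAM label → HpaI → CE. Gain/loss vs DMSO.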

[18] = target: human Retinoic Acid Receptor beta (RARb), RARB (gene 5915) (UniProt P10826); test: ATG_RARb_TRANS: Attagene TRANS-FACTORIAL HepG2 Assay for human Retinoic Acid Receptor beta (AID 2283004; active = hit-call score of the fitted dose curve at least 0.9, where 1 is the maximum)
Sequence of human Retinoic Acid Receptor beta (RARb), RARB (gene 5915) (P10826 whole entry, looked up, the tested form may be a part): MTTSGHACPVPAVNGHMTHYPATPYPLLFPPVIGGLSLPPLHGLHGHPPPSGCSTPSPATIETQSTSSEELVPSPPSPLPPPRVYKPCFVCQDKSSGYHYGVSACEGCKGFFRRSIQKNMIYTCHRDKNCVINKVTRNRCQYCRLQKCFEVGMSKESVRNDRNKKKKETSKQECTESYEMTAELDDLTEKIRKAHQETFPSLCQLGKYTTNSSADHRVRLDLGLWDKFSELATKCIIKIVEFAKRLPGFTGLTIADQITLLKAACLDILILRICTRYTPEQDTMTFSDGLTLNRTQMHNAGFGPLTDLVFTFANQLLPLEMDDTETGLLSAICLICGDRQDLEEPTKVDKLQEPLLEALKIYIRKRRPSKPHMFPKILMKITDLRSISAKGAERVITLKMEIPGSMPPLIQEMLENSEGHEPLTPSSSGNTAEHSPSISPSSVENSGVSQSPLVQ
How it was run: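 Readout is reporter mRNA induction: RNA reverse-transcribed, PCR-amplified, FAM-labelled, HpaI-cut and resolved by capillary electrophoresis. Transiently transfected HepG2 cells carrying exogenous NR–Gal4 chimeras were dosed for 24 h; activity fitted upward relative to DMSO.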

[19] = target: human Retinoic Acid Receptor gamma (RARg), RARG (gene 5916) (UniProt P13631); test: ATG_RARg_TRANS: Attagene TRANS-FACTORIAL HepG2 Assay for human Retinoic Acid Receptor gamma (RARg) (AID 2283009; active = hit-call score of the fitted dose curve at least 0.9, where 1 is the maximum)
Sequence of human Retinoic Acid Receptor gamma (RARg), RARG (gene 5916) (P13631 whole entry, looked up, the tested form may be a part): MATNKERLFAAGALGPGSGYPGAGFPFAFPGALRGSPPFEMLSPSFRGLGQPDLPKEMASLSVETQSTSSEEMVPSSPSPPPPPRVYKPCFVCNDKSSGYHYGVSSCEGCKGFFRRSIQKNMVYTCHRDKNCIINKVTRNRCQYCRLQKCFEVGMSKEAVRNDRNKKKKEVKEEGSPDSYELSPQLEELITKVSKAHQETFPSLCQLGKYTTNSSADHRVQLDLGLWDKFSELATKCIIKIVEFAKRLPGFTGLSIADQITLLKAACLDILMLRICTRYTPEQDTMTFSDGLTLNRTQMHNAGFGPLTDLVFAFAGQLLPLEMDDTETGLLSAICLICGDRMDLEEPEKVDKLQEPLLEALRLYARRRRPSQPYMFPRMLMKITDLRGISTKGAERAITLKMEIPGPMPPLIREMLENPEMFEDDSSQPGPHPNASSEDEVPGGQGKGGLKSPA
How it was run: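 Readout: reporter transcript levels via RT-PCR, 6-FAM primer-extension labelling, HpaI digestion and capillary electrophoresis. Cells: HepG2 carrying transfected RARg-GAL4 chimera plus UAS reporter set. Dosing 24 h; DMSO negative control.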

Measured: outcome

COc1ccc(NC(=O)CC(C)=O)cc1
inactive: [1] | [2] | [3] | [4] | [5] | [6]

CCCCOCCOCCOCCOCCO
inactive: [1] | [2] | [3] | [4] | [7] | [8] | [9]

O=C(O)c1cn(C2CC2)c2cc(N3CCNCC3)c(F)cc2c1=O
not listed: [1] | [2] | [3] | [8] | [9] | [17] | [18] | [19]
inactive: all other assays above

Sc1nc(S)nc(S)n1
inactive: [1] | [17] | [3] | [4] | [5] | [7] | [8] | [6] | [9]

O=C(O)c1cccc(C(F)(F)F)c1
inactive: [1] | [3] | [4] | [5] | [7] | [16]

CCCC(=O)c1cc(O)c(O)cc1O
inactive: [1] | [17] | [4] | [5] | [7] | [16] | [6]

NC(=O)NC1NC(=O)NC1=O (centres undefined)
inactive: [1] | [17] | [5] | [7] | [6]

NCCCCCCN
inactive: [1] | [17] | [3] | [5] | [7] | [18] | [16] | [6] | [19]

CC(C)[C@H]1CC[C@@H](C)CC1=O
inactive: [1] | [3] | [5] | [7] | [6] | [9]

Cc1ccc(C=O)cc1
inactive: [1] | [17] | [3] | [4] | [5] | [7] | [6]

CCCCCCCCCOC(C)=O
inactive: [1] | [17] | [4] | [5] | [16] | [6]
